# Experiments:
# [1] = target: T1, Ephrin type-B receptor 1 (Homo sapiens) (UniProt P54762); conditions: at 10 µM
# T1 sequence (whole entry): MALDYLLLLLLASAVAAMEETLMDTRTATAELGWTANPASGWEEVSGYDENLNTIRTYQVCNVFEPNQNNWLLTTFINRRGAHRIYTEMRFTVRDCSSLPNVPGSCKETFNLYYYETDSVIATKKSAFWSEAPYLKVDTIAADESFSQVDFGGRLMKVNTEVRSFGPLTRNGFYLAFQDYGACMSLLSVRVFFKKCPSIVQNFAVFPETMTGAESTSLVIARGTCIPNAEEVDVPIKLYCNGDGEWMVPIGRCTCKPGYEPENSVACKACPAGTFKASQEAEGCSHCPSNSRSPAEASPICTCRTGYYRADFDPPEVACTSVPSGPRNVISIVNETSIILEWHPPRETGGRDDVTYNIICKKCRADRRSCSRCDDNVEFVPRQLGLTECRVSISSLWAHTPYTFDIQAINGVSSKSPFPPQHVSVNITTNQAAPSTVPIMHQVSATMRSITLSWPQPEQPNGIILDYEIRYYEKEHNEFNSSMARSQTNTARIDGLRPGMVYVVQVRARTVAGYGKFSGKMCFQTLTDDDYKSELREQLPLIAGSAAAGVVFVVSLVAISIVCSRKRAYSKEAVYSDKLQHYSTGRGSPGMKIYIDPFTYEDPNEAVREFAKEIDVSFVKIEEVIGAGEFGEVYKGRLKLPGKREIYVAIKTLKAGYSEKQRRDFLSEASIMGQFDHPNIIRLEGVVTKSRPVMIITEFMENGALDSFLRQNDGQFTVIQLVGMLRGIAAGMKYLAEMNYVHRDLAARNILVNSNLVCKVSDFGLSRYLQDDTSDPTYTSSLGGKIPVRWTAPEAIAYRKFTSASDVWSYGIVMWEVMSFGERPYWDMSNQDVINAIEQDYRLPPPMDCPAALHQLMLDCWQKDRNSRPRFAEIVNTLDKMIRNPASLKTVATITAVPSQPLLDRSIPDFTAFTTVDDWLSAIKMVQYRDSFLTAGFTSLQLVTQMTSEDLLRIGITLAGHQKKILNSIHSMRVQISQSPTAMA
# [2] = target: T2, Ephrin type-B receptor 2 (Homo sapiens) (UniProt P29323); conditions: at 1 µM
# T2 sequence (whole entry): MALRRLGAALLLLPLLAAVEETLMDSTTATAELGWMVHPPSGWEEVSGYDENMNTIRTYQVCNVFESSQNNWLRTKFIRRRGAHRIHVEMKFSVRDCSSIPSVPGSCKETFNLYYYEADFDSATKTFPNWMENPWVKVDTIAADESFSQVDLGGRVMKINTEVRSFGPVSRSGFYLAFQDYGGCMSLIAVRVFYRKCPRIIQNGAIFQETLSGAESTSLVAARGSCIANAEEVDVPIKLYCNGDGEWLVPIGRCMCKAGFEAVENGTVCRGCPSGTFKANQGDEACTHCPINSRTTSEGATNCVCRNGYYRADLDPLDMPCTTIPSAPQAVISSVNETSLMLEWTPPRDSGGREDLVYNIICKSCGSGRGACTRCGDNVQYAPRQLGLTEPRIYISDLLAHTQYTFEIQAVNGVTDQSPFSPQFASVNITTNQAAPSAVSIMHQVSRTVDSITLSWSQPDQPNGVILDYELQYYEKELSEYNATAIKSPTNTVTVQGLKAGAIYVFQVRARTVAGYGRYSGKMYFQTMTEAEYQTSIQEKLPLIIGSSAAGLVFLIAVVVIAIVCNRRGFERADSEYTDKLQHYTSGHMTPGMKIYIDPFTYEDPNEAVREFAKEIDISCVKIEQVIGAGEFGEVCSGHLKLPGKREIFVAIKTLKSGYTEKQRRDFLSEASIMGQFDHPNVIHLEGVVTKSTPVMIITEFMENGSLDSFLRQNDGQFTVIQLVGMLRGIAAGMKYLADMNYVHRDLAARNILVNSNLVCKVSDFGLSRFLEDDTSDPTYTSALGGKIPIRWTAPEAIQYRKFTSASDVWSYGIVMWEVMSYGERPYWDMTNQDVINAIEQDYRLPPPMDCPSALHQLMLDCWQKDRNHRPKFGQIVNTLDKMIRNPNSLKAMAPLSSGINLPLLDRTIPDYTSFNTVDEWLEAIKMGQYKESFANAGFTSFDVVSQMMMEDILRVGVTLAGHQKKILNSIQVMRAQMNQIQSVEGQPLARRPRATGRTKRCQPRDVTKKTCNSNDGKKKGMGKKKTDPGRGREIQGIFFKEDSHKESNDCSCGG
# [3] = target: T2, Ephrin type-B receptor 2 (Homo sapiens); conditions: at 10 µM
# [4] = target: T3, Ephrin type-B receptor 3 (Homo sapiens) (UniProt P54753); conditions: at 1 µM
# T3 sequence (whole entry): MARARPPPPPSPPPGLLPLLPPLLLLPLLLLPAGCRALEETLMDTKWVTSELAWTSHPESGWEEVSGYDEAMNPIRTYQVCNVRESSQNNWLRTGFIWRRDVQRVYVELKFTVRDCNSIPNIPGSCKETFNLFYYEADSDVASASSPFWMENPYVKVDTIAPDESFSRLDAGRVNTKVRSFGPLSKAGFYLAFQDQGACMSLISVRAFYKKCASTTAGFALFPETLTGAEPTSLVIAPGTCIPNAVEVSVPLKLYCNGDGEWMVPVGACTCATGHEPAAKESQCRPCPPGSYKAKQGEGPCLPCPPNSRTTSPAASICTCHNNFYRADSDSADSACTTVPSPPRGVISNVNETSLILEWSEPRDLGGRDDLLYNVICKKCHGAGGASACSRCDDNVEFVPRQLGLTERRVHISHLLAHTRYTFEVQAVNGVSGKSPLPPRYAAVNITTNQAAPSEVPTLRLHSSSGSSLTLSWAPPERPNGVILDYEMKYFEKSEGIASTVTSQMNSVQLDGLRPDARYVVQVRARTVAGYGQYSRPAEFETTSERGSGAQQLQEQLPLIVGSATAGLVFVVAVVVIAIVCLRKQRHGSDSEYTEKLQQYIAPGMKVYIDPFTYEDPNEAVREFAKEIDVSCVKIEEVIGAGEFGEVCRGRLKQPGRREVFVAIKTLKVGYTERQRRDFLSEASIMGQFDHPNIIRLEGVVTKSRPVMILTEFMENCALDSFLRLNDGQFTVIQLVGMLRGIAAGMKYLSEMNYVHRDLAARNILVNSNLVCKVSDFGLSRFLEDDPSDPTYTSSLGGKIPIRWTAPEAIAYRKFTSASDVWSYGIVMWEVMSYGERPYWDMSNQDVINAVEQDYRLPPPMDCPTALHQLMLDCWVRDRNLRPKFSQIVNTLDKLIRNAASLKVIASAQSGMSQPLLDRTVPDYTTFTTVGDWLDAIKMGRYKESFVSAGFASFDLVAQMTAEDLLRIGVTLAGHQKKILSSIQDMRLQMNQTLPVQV
# [5] = target: T3, Ephrin type-B receptor 3 (Homo sapiens); conditions: at 10 µM
# [6] = target: T4, Ephrin type-B receptor 4 (Homo sapiens) (UniProt P54760); conditions: at 1 µM
# T4 sequence (whole entry): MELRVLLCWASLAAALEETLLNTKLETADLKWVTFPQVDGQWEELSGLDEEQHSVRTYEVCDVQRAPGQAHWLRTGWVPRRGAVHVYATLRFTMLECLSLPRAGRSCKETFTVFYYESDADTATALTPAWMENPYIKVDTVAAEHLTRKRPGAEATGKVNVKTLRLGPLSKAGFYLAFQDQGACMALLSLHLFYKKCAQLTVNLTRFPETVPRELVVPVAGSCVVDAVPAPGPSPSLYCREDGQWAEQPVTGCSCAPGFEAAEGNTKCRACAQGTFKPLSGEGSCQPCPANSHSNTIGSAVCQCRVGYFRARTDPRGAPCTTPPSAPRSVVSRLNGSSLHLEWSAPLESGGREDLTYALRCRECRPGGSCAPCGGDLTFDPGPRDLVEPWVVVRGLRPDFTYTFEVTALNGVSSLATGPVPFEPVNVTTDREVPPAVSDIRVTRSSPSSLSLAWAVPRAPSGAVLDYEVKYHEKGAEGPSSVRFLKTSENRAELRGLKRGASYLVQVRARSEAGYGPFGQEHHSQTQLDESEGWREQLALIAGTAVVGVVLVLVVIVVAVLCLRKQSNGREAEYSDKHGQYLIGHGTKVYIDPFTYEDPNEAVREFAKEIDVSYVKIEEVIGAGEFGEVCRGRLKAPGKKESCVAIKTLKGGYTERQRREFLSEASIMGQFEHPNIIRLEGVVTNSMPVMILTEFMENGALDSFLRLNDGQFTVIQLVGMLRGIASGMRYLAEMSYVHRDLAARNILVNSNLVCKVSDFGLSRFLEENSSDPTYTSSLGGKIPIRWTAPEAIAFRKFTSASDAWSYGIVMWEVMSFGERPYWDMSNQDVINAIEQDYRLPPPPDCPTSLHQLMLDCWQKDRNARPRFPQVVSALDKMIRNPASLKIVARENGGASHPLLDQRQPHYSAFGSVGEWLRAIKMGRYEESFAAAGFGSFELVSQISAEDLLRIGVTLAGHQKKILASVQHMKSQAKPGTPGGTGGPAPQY
# [7] = target: T4, Ephrin type-B receptor 4 (Homo sapiens); conditions: at 10 µM
# [8] = target: Receptor tyrosine-protein kinase erbB-4 (Homo sapiens) (UniProt Q15303); conditions: at 1 µM
# Receptor tyrosine-protein kinase erbB-4 (Homo sapiens), sequence (Q15303 whole entry): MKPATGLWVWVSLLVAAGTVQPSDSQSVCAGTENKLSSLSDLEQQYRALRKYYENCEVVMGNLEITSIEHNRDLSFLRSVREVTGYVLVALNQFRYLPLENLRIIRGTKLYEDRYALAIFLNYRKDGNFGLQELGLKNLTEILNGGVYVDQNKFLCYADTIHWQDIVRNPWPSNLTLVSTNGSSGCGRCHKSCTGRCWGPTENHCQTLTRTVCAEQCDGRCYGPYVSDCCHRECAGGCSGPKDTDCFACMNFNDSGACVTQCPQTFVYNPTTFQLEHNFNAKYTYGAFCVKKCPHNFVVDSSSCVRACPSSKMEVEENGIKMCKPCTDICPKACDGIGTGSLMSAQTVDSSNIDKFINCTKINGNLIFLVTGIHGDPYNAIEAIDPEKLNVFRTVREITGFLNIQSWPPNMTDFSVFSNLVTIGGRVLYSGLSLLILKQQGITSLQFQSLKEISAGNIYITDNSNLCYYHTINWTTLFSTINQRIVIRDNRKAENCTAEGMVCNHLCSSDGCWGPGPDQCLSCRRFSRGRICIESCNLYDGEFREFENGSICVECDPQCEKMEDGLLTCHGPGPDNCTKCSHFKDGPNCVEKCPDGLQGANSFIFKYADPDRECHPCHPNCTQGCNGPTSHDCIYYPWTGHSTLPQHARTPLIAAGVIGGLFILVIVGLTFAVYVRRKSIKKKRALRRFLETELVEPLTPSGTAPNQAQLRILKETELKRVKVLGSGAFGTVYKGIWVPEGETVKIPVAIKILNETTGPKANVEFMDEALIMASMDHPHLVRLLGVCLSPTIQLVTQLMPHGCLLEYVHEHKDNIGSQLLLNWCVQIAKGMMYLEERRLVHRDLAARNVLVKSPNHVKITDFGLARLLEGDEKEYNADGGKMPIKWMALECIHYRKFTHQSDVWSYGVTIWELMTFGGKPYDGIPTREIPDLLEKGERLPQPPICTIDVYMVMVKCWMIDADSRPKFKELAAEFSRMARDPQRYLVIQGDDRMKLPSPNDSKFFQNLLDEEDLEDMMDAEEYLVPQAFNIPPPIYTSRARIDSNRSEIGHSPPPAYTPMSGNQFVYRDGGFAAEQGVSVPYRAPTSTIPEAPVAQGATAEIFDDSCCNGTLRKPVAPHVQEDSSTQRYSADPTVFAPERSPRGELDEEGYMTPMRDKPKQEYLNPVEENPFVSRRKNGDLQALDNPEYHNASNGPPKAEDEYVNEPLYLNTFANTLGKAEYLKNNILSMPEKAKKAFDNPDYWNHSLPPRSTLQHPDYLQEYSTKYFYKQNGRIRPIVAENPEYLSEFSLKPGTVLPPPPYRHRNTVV
# [9] = target: Receptor tyrosine-protein kinase erbB-4 (Homo sapiens) (UniProt Q15303); conditions: at 10 µM
# [10] = target: Focal adhesion kinase 1 (Homo sapiens) (UniProt Q05397); conditions: at 1 µM
# Focal adhesion kinase 1 (Homo sapiens), sequence (Q05397 2-1052 limits assumed): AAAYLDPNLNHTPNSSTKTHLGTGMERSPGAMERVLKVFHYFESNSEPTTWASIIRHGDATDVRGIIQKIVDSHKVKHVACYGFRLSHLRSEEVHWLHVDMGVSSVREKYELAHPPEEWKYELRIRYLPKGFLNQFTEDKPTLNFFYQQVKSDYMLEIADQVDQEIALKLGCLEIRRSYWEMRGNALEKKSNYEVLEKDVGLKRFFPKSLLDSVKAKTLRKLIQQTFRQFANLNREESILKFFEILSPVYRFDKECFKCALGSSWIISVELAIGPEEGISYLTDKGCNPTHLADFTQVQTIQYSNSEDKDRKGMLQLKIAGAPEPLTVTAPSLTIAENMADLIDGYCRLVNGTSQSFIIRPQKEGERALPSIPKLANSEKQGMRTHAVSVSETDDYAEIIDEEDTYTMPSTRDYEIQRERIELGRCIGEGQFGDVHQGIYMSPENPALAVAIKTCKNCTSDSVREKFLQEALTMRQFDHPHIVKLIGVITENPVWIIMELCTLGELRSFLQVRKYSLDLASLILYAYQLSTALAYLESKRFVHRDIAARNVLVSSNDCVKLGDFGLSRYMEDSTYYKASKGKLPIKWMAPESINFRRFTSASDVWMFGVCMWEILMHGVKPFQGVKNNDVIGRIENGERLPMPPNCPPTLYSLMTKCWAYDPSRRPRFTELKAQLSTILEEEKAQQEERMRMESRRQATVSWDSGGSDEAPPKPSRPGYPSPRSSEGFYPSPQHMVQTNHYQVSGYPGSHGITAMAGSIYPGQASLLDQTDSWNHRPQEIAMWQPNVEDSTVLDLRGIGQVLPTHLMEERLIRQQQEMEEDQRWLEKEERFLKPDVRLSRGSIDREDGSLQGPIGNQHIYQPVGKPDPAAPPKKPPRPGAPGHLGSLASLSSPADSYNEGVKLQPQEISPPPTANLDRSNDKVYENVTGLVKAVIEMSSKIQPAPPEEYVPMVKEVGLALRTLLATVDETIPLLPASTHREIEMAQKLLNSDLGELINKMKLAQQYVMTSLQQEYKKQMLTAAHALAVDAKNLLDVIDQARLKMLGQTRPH
compound,measurement,setting,value
COc1ccc(OC)c2c(=S)c3ccccc3[nH]c12,residual activity,[1],83%
same,residual activity,[2],114%
same,residual activity,[3],118%
same,residual activity,[4],114% (inactive)
same,residual activity,[5],101%
same,residual activity,[6],97%
same,residual activity,[7],102%
same,residual activity,[8],80%
same,residual activity,[9],77%
same,residual activity,[10],91%

# From ChEMBL document CHEMBL2218924, “A broad activity screen in support of a chemogenomic map for kinase signalling research and drug discovery” (Biochem J, 2013)
